This is an account of results in the supplement of paper PMC3545927.

The target in the assay is furin, P09958. Put plainly: furin cleavage Z-score vs untreated control; higher = more cleavage, active = 3.5 or more, inactive = 1 or less, 8 variable residues between constant flanks. In short, it runs like this:
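To give the cleavage Z-score, log read counts were set against furin-free reactions, lowess-adjusted and scaled by median absolute deviation. These counts came from PCR adapter-tagged, sequenced DNA released when purified furin cut 8-mer peptides fused to a cDNA oligonucleotide and held on magnetic beads by their N-terminus. Digests were 0.01 ml, 1:10 enzyme:substrate, in 50 mM HEPES pH 7.5 with CaCl2 and NaCl, for 7.5, 15 or 30 min.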

Some of the results follow. No count for the full screen is at hand.

Chain of furin, P09958 (P09958 whole entry, the tested form may be a part): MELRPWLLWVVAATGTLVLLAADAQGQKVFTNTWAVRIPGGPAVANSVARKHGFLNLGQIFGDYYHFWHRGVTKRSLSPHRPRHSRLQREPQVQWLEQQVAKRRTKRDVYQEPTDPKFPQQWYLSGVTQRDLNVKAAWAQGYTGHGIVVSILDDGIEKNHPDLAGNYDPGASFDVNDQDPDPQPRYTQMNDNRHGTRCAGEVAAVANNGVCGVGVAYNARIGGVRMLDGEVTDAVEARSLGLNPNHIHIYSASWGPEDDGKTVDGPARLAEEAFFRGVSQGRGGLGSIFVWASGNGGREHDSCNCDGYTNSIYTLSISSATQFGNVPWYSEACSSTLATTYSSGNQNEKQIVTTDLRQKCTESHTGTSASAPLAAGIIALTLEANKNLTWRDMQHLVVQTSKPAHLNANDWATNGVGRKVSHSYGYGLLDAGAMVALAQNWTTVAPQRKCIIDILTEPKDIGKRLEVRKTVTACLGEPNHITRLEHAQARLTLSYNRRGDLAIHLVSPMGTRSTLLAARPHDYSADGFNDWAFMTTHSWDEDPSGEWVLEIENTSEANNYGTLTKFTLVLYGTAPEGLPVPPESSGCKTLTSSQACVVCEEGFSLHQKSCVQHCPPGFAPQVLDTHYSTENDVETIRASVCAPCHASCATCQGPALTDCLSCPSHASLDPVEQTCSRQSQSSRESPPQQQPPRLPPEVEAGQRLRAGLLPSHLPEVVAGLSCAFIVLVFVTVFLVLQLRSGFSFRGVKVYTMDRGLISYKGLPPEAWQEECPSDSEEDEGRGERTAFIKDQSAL

Turning to CAAGVQEDAAAGNASASA [HC1534], the “furin cleavage Z-score” value (7.5 min) is 0.273 (inactive), the “furin cleavage Z-score” value (15 min) is -0.401 (inactive) and the “furin cleavage Z-score” value (30 min) is -1.13 (inactive).

With CAEKPCHRPSAGNASASA [HC2334], the “furin cleavage Z-score” value was -0.309 (inactive) (7.5 min), 0.292 (inactive) (15 min) and 0.19 (inactive) (30 min).

With CADRMEECSQAGNASASA [HC1813], the “furin cleavage Z-score” value is, setting by setting: (7.5 min) 0.635 (inactive); (15 min) -0.476 (inactive); (30 min) -0.0128 (inactive).

On to CARSARSVARAGNASASA [FS-3075], for which the “furin cleavage Z-score” value (7.5 min) is 5.33 (active), the “furin cleavage Z-score” value (15 min) was 7.5 (active) and the “furin cleavage Z-score” value (30 min) was 6.53 (active).

For the sequence CARWNRFAMIAGNASASA [FS-2200], the “furin cleavage Z-score” value by setting is: (7.5 min) 0.704 (inactive); (15 min) -0.675 (inactive); (30 min) -0.478 (inactive).

Turning to CARTWRSVPEAGNASASA [FS-2528], the “furin cleavage Z-score” value is 0.349 (inactive) (7.5 min), 0.625 (inactive) (15 min) and 1.35 (30 min).

CARWPRSDPEAGNASASA [FS-1807]: the “furin cleavage Z-score” value was 2.83 (7.5 min), 2.73 (15 min) and 4.21 (active) (30 min).

In the case of CARSARSAPEAGNASASA [FS-2377], the “furin cleavage Z-score” value is, setting by setting: (7.5 min) 7.91 (active); (15 min) 9.89 (active); (30 min) 6.92 (active).

In the case of CARSIKSVPEAGNASASA [FS-1927], the “furin cleavage Z-score” value (7.5 min) was 0.273 (inactive), the “furin cleavage Z-score” value (15 min) is -0.944 (inactive) and the “furin cleavage Z-score” value (30 min) is 0.475 (inactive).

Consider CASTWCSAHLAGNASASA [HC2508], for which the “furin cleavage Z-score” value is, setting by setting: (7.5 min) 0.983 (inactive); (15 min) 0.815 (inactive); (30 min) 0.802 (inactive).

In the case of CAMILMTHFFAGNASASA [HC1582], the “furin cleavage Z-score” value by setting is: (7.5 min) -0.371 (inactive); (15 min) -0.697 (inactive); (30 min) -2.29 (inactive).

In the case of CAHCTTPCSGAGNASASA [HC1955], the “furin cleavage Z-score” value is, setting by setting: (7.5 min) -1.08 (inactive); (15 min) -1.68 (inactive); (30 min) 0.655 (inactive).

Regarding CAEQVVCCSMAGNASASA [HC2142], the “furin cleavage Z-score” value was -0.416 (inactive) (7.5 min), -0.852 (inactive) (15 min) and 2.1 (30 min).

CAGHQREKRGAGNASASA [FS-428]: the “furin cleavage Z-score” value runs as follows: (7.5 min) 11.3 (active); (15 min) 13.2 (active); (30 min) 10.6 (active).

On to CAKVKREAEKAGNASASA [FS-1674], for which the “furin cleavage Z-score” value was 5.11 (active) (7.5 min), 4.39 (active) (15 min) and 5.05 (active) (30 min).

As for CASVSREDRGAGNASASA [FS-1491], the “furin cleavage Z-score” value was -0.464 (inactive) (7.5 min), -0.739 (inactive) (15 min) and -0.69 (inactive) (30 min).

As for CAKCDELAAKAGNASASA [HC860], the “furin cleavage Z-score” value is 1.37 (7.5 min), 1.03 (15 min) and -0.237 (inactive) (30 min).

With CAPEKRAKRGAGNASASA [FS-1044], the “furin cleavage Z-score” value was 10.2 (active) (7.5 min), 9.94 (active) (15 min) and 7.39 (active) (30 min).

For the sequence CAPEKRSVFAAGNASASA [FS-2874], the “furin cleavage Z-score” value by setting is: (7.5 min) -0.508 (inactive); (15 min) -0.764 (inactive); (30 min) -1.36 (inactive).

As for CAKVKREKRGAGNASASA [FS-454], the “furin cleavage Z-score” value (7.5 min) is 11.2 (active), the “furin cleavage Z-score” value (15 min) was 10.5 (active) and the “furin cleavage Z-score” value (30 min) is 9.94 (active).

For CAEPPEAKRGAGNASASA [FS-1117], the “furin cleavage Z-score” value was 0.349 (inactive) (7.5 min), -1.82 (inactive) (15 min) and -0.871 (inactive) (30 min).

CARQKKLAEKAGNASASA [FS-2585]: the “furin cleavage Z-score” value by setting is: (7.5 min) 0.116 (inactive); (15 min) -2.1 (inactive); (30 min) 0.509 (inactive).

CAPKPCGIVPAGNASASA [HC406]: the “furin cleavage Z-score” value (7.5 min) was 0.0213 (inactive), the “furin cleavage Z-score” value (15 min) is 0.68 (inactive) and the “furin cleavage Z-score” value (30 min) was 1.33.

As to CAESKRLVDTAGNASASA [FS-1880], the “furin cleavage Z-score” value by setting is: (7.5 min) -0.698 (inactive); (15 min) 0.318 (inactive); (30 min) 0.434 (inactive).

Turning to CAEVVTSTTVAGNASASA [HC2238], the “furin cleavage Z-score” value runs as follows: (7.5 min) -0.88 (inactive); (15 min) -1.41 (inactive); (30 min) 0.307 (inactive).

As to CALHKRQVGDAGNASASA [FS-1675], the “furin cleavage Z-score” value is -0.324 (inactive) (7.5 min), -0.439 (inactive) (15 min) and 0.074 (inactive) (30 min).

As to CARQPRSNGDAGNASASA [FS-2292], the “furin cleavage Z-score” value was 0.463 (inactive) (7.5 min), -0.49 (inactive) (15 min) and 1.56 (30 min).

Consider CAGFDRKKRGAGNASASA [FS-238], for which the “furin cleavage Z-score” value was 9.36 (active) (7.5 min), 9.95 (active) (15 min) and 8.88 (active) (30 min).

With CAQRNLKKRGAGNASASA [FS-914], the “furin cleavage Z-score” value (7.5 min) is 10.1 (active), the “furin cleavage Z-score” value (15 min) is 13.1 (active) and the “furin cleavage Z-score” value (30 min) is 11.1 (active).

For the sequence CALRTREKRGAGNASASA [FS-549], the “furin cleavage Z-score” value reads like this: (7.5 min) 7.16 (active); (15 min) 7.31 (active); (30 min) 5.83 (active).

Regarding CAKVKRSQGDAGNASASA [FS-1985], the “furin cleavage Z-score” value was 3.98 (active) (7.5 min), 3.48 (15 min) and 3.75 (active) (30 min).

Regarding CALRNRLFRGAGNASASA [FS-359], the “furin cleavage Z-score” value is, setting by setting: (7.5 min) 0.887 (inactive); (15 min) 1.52; (30 min) -0.676 (inactive).

On to CATTPHSGSWAGNASASA [HC49], for which the “furin cleavage Z-score” value (7.5 min) was -0.934 (inactive), the “furin cleavage Z-score” value (15 min) was -0.777 (inactive) and the “furin cleavage Z-score” value (30 min) was -0.65 (inactive).

With CAEDRDRSELAGNASASA [HC488], the “furin cleavage Z-score” value is 0.995 (inactive) (7.5 min), 1.63 (15 min) and 0.694 (inactive) (30 min).

As for CARTPCSAHLAGNASASA [HC2473], the “furin cleavage Z-score” value by setting is: (7.5 min) 0.852 (inactive); (15 min) -0.775 (inactive); (30 min) 2.15.

Take CAITPCSAHLAGNASASA [HC2464]: the “furin cleavage Z-score” value (7.5 min) is -1.38 (inactive), the “furin cleavage Z-score” value (15 min) is 0.00684 (inactive) and the “furin cleavage Z-score” value (30 min) is -0.357 (inactive).

Turning to CATCPCSGSWAGNASASA [HC1860], the “furin cleavage Z-score” value is, setting by setting: (7.5 min) -0.794 (inactive); (15 min) -0.696 (inactive); (30 min) -0.69 (inactive).

As to CAMTPCSGSWAGNASASA [HC1826], the “furin cleavage Z-score” value was -0.934 (inactive) (7.5 min), -2.45 (inactive) (15 min) and -0.784 (inactive) (30 min).

Consider CAARGRYSRGAGNASASA [FS-1622], for which the “furin cleavage Z-score” value reads like this: (7.5 min) 1.05; (15 min) 0.971 (inactive); (30 min) 1.84.

For CATFAVEKRGAGNASASA [FS-1289], the “furin cleavage Z-score” value is 1.19 (7.5 min), 0.186 (inactive) (15 min) and 0.573 (inactive) (30 min).

In the case of CAAPHREKRGAGNASASA [FS-398], the “furin cleavage Z-score” value is, setting by setting: (7.5 min) 10.8 (active); (15 min) 11.4 (active); (30 min) 9.9 (active).

On to CAEVVWSTWVAGNASASA [HC127], for which the “furin cleavage Z-score” value by setting is: (7.5 min) 0.227 (inactive); (15 min) 0.0628 (inactive); (30 min) -0.337 (inactive).

Regarding CAKQRRIVGIAGNASASA [FS-2869], the “furin cleavage Z-score” value reads like this: (7.5 min) 0.0283 (inactive); (15 min) -0.751 (inactive); (30 min) 0.888 (inactive).

Turning to CARYRRLTGDAGNASASA [FS-1843], the “furin cleavage Z-score” value is, setting by setting: (7.5 min) -1.17 (inactive); (15 min) -0.169 (inactive); (30 min) 1.01.

As to CARYRRCVGWAGNASASA [FS-2389], the “furin cleavage Z-score” value by setting is: (7.5 min) 3.27; (15 min) 2.12; (30 min) 5.02 (active).

As to CARYCRGVSAAGNASASA [FS-1941], the “furin cleavage Z-score” value runs as follows: (7.5 min) -0.864 (inactive); (15 min) -0.376 (inactive); (30 min) -0.444 (inactive).

Take CARYRRTVGIAGNASASA [FS-2851]: the “furin cleavage Z-score” value runs as follows: (7.5 min) 2.96; (15 min) 3.86 (active); (30 min) 6.08 (active).

On to CARMCRVAGWAGNASASA [FS-2046], for which the “furin cleavage Z-score” value (7.5 min) was 0.157 (inactive), the “furin cleavage Z-score” value (15 min) is -0.469 (inactive) and the “furin cleavage Z-score” value (30 min) is 0.75 (inactive).
